High-throughput results deposited in PubChem by Sanford-Burnham Center for Chemical Genomics.
PABP1 MLLE inh: inhibitors of microRNA-mediated deadenylation, human PABP1 MLLE binding | P11940 | GST-MLLE / FITC-PAM2 fluorescence polarization | inhibition, % at 20 µM | actives 0.36% (n = 360,000) | AID 588489; in the data active = inhibition above about 35%, passing the limit was not always enough
eIF4H inh: inhibitors of RNA binding by human eIF4H; Q15056; eIF4H fluorescence polarization binding assay; inhibition, % at 35 µM; actives 0.94% (n = 290,000); AID 2012;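 note: calls also rest on retests at 20 µM and on dose response follow-up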
PHOSPHO1 block: inhibitors of human PHOSPHO1 phosphatase; Q8TCT1; recombinant PHOSPHO1, absorbance phosphatase assay; inhibition, % at 13.3 µM; actives 1.1% (n = 290,000); AID 1565; in the data active = inhibition above about 60%
Target sequence (Q8TCT1 whole entry, looked up): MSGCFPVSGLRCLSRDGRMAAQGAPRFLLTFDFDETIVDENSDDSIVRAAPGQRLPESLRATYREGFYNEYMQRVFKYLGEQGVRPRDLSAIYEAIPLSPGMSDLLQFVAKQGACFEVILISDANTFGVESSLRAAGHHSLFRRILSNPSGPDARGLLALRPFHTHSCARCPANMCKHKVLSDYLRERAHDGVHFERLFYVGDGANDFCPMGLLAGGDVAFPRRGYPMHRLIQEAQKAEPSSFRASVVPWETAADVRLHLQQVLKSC
CRFR2-BP antag: antagonists of CRF-binding protein/CRF-R2 receptor complex | inhibition, % at 11.8 µM | actives 0.59% (n = 350,000) | HEK293 CRF-R2/CRF-BP, CRF-induced calcium fluorescence;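 active = inhibition of the ligand-induced calcium signal above about 50% at the single tested concentration, limit read from the data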
PABP polyA inh: blocks human PABP binding to poly(A) RNA. AID 2014. actives 1% (n = 290,000). inhibition, % at 35 µM. fluorescence polarization;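 note: calls also rest on retests at 20 µM and on dose response follow-up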
Of the large screens only hits and unclear results are named; the others gave an inactive call; ! = not confirmed by another sample. Most compounds without a hit are left out; they make up all but 2.6% or so of the library. Unless noted, the rule behind the calls is not given here.

Fc1ccc(-n2cc(CNCCc3ccccn3)c(-c3ccccc3Cl)n2)cc1	PHOSPHO1 block 67
N#CCCN(Cc1cccnc1)C(=S)NC(=O)c1ccco1	PABP polyA inh 67
O=C1NC(=S)SC1=Cc1ccccc1Cl	none (no result: eIF4H inh, PHOSPHO1 block, PABP polyA inh)
O=C(O)CCC(=O)Nc1sc2c(c1C(=O)Nc1cccc3ccccc13)CCCCC2	eIF4H inh 58, PABP polyA inh 1.4
CCOC(=O)C1(C)CCCN(C(=O)c2cccc(C#N)c2)C1 (centres undefined)	none (no result: eIF4H inh, PHOSPHO1 block, CRFR2-BP antag, PABP polyA inh)
CC(C(=O)NCCS(=O)(=O)c1ccc(Br)cc1)S(=O)(=O)c1ccc(Cl)cc1 (centres undefined)	none
CCCc1nc2ccccc2c(NC(=O)CN(CC)CC)c1CC	none
CCN1CCc2c(sc(NC(=O)Cc3ccccc3)c2C(N)=O)C1	none
N#C/C(=C\c1ccc(C(=O)O)cc1)c1ccccn1	eIF4H inh 64, PABP polyA inh 0.6
COc1ccc(CC(=O)OCC(=O)c2c[nH]c3ccccc23)cc1	none (no result: eIF4H inh, PHOSPHO1 block, PABP polyA inh)
O=C(c1cccc(Cl)c1)N1CCCC(C(=O)N2CCN(c3ccccc3)CC2)C1 (centres undefined)	none
Cc1nc2cc(-c3ccsc3-n3c(C)ccc3C)[nH]n2c(=O)c1Cl	eIF4H inh 85, PABP polyA inh 83
CCCCNC(=O)c1nc(C2CCN(S(=O)(=O)c3cccc(C(F)(F)F)c3)CC2)oc1-c1ccccc1	none (no result: eIF4H inh, PHOSPHO1 block, CRFR2-BP antag, PABP polyA inh)
CCN1C(=O)[C@H]2[C@@H](c3ccc(SC4CCCCC4)cc3)N3CCCC[C@@]3(C(=O)OC)[C@H]2C1=O	none (no result: eIF4H inh, PHOSPHO1 block, PABP polyA inh)
Cc1ccc(NC(=O)COC(=O)c2cccnc2Cl)cc1S(=O)(=O)N1CCOCC1	CRFR2-BP antag 64 (no result: eIF4H inh, PHOSPHO1 block, PABP polyA inh)
COc1ccccc1NC(=S)NNC(=O)c1nn(C)c(C)c1Br	none
COc1ccc(C2CC=C(C(C)=O)CN2S(=O)(=O)c2ccc(Cl)cc2)cc1 (centres undefined)	none (no result: eIF4H inh, PHOSPHO1 block, CRFR2-BP antag, PABP polyA inh)
Cc1ccc(-c2csc3nc(CN(C)Cc4ccccc4)[nH]c(=O)c23)cc1	eIF4H inh 98, PABP polyA inh 0.3
Cc1noc(/C=C/N(C)C)c1S(=O)(=O)N1CCC(C(=O)Nc2ccc(Cl)cc2)CC1	CRFR2-BP antag 90.3
Cc1cccc(C)c1NC(=O)c1cc(-c2ccccn2)nc2ccccc12	eIF4H inh active
O=C(O)CCCCCN1C(=O)/C(=C\c2ccncc2)SC1=S	none
COc1ccc(S(=O)(=O)N(c2onc(C)c2Cl)S(=O)(=O)c2ccc(OC)cc2)cc1	CRFR2-BP antag 50.5
O=C1C2C3C=CC(C2C(=O)N1c1nccs1)C1C(=O)N(c2nccs2)C(=O)C31 (centres undefined)	none
COc1ccc(-c2cc(NC(C)=O)c3ncc(-c4ccc(F)cc4)n3c2)cc1OC	none (no result: eIF4H inh, PHOSPHO1 block, CRFR2-BP antag, PABP polyA inh)
CCOC(=O)CN1NC2(CCC(C(C)(C)C)CC2)NC1=S (centres undefined)	none
CCN1CCC(O)(/C=C/c2ccc(C(C)C)cc2)C(C(=O)/C=C/c2ccc(C(C)C)cc2)C1 (centres undefined)	none (no result: eIF4H inh, PHOSPHO1 block, PABP polyA inh)
CCN1CCc2c(sc(NC(=S)NC(=O)c3ccco3)c2C(N)=O)C1	eIF4H inh 85, PABP polyA inh 50
COCCn1cnnc1SCC(=O)Nc1ccc(N2CCCCC2)cc1	none (no result: eIF4H inh, PHOSPHO1 block, PABP polyA inh)
O=C(CN1CCN(S(=O)(=O)c2ccc(F)cc2)CC1)NCC1(N2CCOCC2)CCCCC1	none (no result: eIF4H inh, PHOSPHO1 block, PABP polyA inh)
CN1C(c2ccc(F)cc2)=CS/C1=C(/C#N)c1nnc(N2CCOCC2)n1-c1ccccc1	CRFR2-BP antag 95
CC(C)(C)C1CCNC(=O)CC1 (centres undefined)	none (no result: eIF4H inh, PHOSPHO1 block, PABP polyA inh)
O=C(CSc1nnc(Cc2cccs2)n1CCc1ccccc1)N1CCCc2ccccc21	PHOSPHO1 block 66.4
O=C(CCNS(=O)(=O)c1cccc(C(F)(F)F)c1)NC1CC1	none (no result: eIF4H inh, PHOSPHO1 block, PABP polyA inh)
CCc1c(C)[nH]n(-c2ccc(Oc3ccccc3)c(S(=O)(=O)O)c2)c1=O	PHOSPHO1 block 65
CCc1nnc(SCC(=O)Nc2ccc3c(c2)OCO3)n1CC	none
Cc1ccc(/C=N/n2c(-c3ccncc3)n[nH]c2=S)cc1	PHOSPHO1 block 90.8
COc1ccccc1NC(=O)Nc1nnc([C@H]2C[C@H](O)[C@@H](CO)O2)s1	none (no result: eIF4H inh, PHOSPHO1 block, CRFR2-BP antag, PABP polyA inh)
CC(C)Nc1nc(NC(C)C)nc(Nn2cnnc2)n1	none
Nc1n[nH]c(=S)n1/N=C1/C(=O)Nc2ccccc21	PABP1 MLLE inh 45
CCOC(=O)c1ccc(NC(=O)CCS(=O)(=O)Cc2ccccc2)cc1	PHOSPHO1 block 63
COCCNc1nc2cc(-c3cccc(Cl)c3)sc2c(=O)n1C	none (no result: eIF4H inh, PHOSPHO1 block, CRFR2-BP antag, PABP polyA inh)
O=C(COc1ccc(Br)cc1)N(Cc1nnc(-c2ccccc2Cl)o1)C1CC1	none (no result: eIF4H inh, PHOSPHO1 block, PABP polyA inh)
CC(C)CNC(=S)NNC(=O)CC(C)O (centres undefined)	PHOSPHO1 block 61
CCOC(=O)C1(Cc2ccccc2)CCCCCC1=O (centres undefined)	none (no result: eIF4H inh, PHOSPHO1 block, PABP polyA inh)
Clc1cccc(Cl)c1C1Nc2cccc3cccc(c23)N1	eIF4H inh 99, PABP polyA inh 81
Cc1ccc(-n2c(-c3nn(C)c(C)c3Cl)n[nH]c2=S)cc1	PHOSPHO1 block 95.0
CCCC(C)NC(=O)c1c2c(nc3ccccc13)CCC2 (centres undefined)	none
C=C1c2ccccc2NC(=O)N1c1ccc(C)cc1	none
COc1cccc(CN2C(=O)C(C)N(C(=O)c3ccccc3)c3ccccc32)c1 (centres undefined)	CRFR2-BP antag 116
CCOc1nc(C)ccc1-c1noc(-c2ccccn2)n1	CRFR2-BP antag 111
Cc1ccc(C2CC2C(=O)NNC(=S)Nc2ccc(Cl)cc2)cc1 (centres undefined)	PABP1 MLLE inh 44
CC(=O)C1=C(O)C(=O)N(C)C1c1ccccc1[N+](=O)[O-] (centres undefined)	PABP1 MLLE inh 39
CN(C(=O)CSc1nnc(-c2ccncc2)n1-c1ccccc1)C1CCS(=O)(=O)C1 (centres undefined)	none
Cc1ccc(NC(=O)C2c3ccccc3-c3ccccc32)cc1	none (no result: eIF4H inh, PHOSPHO1 block, CRFR2-BP antag, PABP polyA inh)
CCOC(=O)C1=NN(c2ccc(F)cc2)C2=NC(C)=C(C(=O)OC)C(c3cccs3)N12 (centres undefined)	none (no result: eIF4H inh, PHOSPHO1 block, PABP polyA inh)
Cc1nc2c(ccc3nc(NC(=O)C4CC4)sc32)s1	PHOSPHO1 block 62
O=C(CNC(=O)c1cccs1)NCC(=O)OCc1ccccc1Cl	none
Cc1ccc(S(=O)(=O)NC2=C(N3CCN(c4ccccc4F)CC3)C(=O)c3ccccc3C2=O)cc1	PABP1 MLLE inh 37.7!
COc1ccccc1NC(=O)c1nn(C)cc1Br	none
CC(=O)Nc1ccc(NC(=O)CN(c2ccc([N+](=O)[O-])cc2)S(=O)(=O)c2ccccc2)cc1	PHOSPHO1 block 67
Cc1cccc(NC(=O)CN2C(=O)S/C(=C\c3cccn3-c3cccc(C(=O)O)c3)C2=O)c1	none
N#CCc1ccc(NS(=O)(=O)c2cccs2)cc1	CRFR2-BP antag 111.5
